Inconclusive results are not listed. A call without a number means that no potency is given here. Calls of active or inactive are those of the source. Calls follow the shape of the dose curve; as a rule, active = well fitted curve in the direction sought with a large enough effect in the repeat runs; inconclusive = weak or mixed curves; inactive = no such curve, though single readings can be large; an effect the other way counts as inactive or inconclusive.
System: not listed separately
Test: qHTS assay to identify aromatase inhibitors - cell viability counter screen (AID 743084);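 also: cells stimulated with testosterone during compound exposure; nearly all actives have a fitted effect of over 55% in size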
Settings: MCF-7 aro ERE viability, CellTiter-Fluor, 24 h; series mostly up to 70.3 µM

SMILES	Potency	activity change, negative = cytotoxicity
Cn1c(N)c(N=O)c(=O)n(C)c1=O	inactive	–
N[C@H](C(=O)O)c1ccc(O)cc1	inactive	–
Nc1ccccc1S(=O)(=O)O	inactive	–
COc1c(N2C[C@@H]3CCCN[C@@H]3C2)c(F)cc2c(=O)c(C(=O)O)cn(C3CC3)c12	inactive	–
CC(=O)OCC(CCn1cnc2cnc(N)nc21)COC(C)=O	inactive	–
CCn1nc(C(=O)O)c(=O)c2cc3c(cc21)OCO3	inactive	–
CCC(C)S (configuration not stated)	–	-1.89% [at 3.79 µM] (inactive)
CCCCCCOC(=O)CCCCC(=O)OCCCCCC	inactive	–
CC/C=C\CCOC(C)=O	inactive	–
C[C@H]1C[C@@H](O)CC(C)(C)C1	inactive	–
O=C1OC(=O)C2CCCCC12 (configuration not stated)	inactive	–
O=C1CC2CC1C1CCCC21 (configuration not stated)	inactive	–
CCCN(CCC)CCc1cccc2c1CC(=O)N2	inactive	–
C=C(C)CS(=O)(=O)O	inactive	–
Nc1cc(=O)[nH]c(N)n1	inactive	–
NCCCNCCSP(=O)(O)O	inactive	–
CC(=O)OCC(=O)[C@@]1(O)CCC2C3CCC4=CC(=O)CC[C@]4(C)C3[C@@H](O)C[C@@]21C (some centres not stated)	inactive	–

SMILES	Potency	activity change, negative = cytotoxicity
NS(=O)(=O)c1ccc(C(=O)O)cc1	inactive	–
CCOc1ccc(C(=O)OCCN(CC)CC)cc1	inactive	–
O=c1cc(CO)occ1O	inactive	–
O=c1[nH]c(=O)n([C@H]2C[C@H](O)[C@@H](CO)O2)cc1I	inactive	–
CC(C[N+](C)(C)C)OC(N)=O (configuration not stated)	inactive	–
CO[Si](CCCOCC1CO1)(OC)OC (configuration not stated)	inactive	–
CN1C(=O)N(C)C(O)C1O (configuration not stated)	inactive	–
CC1=CC(C)C(C=O)CC1 (configuration not stated)	inactive	–
OCCOc1ccc(OCCO)cc1	inactive	–
O=C(O)c1ccccc1OP(=O)(O)O	inactive	–
CC(C)NC(=O)NC(C)C	inactive	–
CCN(CC)CCNC(=O)c1cc(S(C)(=O)=O)ccc1OC	inactive	–
Cn1cc(S(C)=O)c(=O)c2ccc(F)cc21 (configuration not stated)	inactive	–
CC(C)c1cc2c(cc1S(=O)(=O)O)[C@@]1(C)CCC[C@@](C)(C(=O)O)[C@@H]1CC2	inactive	–
O=c1n(CCO)c(=O)n(CCO)c(=O)n1CCO	inactive	–
CCC(C)C1CCCCC1=O (configuration not stated)	inactive	–
COC(C)(C)CCCC(C)CC=O (configuration not stated)	inactive	–

Target: Aryl hydrocarbon receptor (Homo sapiens) (UniProt P35869)
Test: qHTS assay to identify small molecule that activate the aryl hydrocarbon receptor (AhR) signaling pathway (AID 743085); also: nearly all actives have a fitted effect of over 15% in size; also: potency is read from the fitted curve at half-maximal effect;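 as to activation: HG2L7.5c1 human HepG2 liver cells with stably integrated DRE-driven firefly reporter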
Settings: HepG2 AhR-luc (HG2L7.5c1), luciferase, 24 h; series mostly up to 70.3 µM
In short: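 Compounds were tested in HepG2 hepatocellular carcinoma cells harbouring a stably integrated luciferase gene under control of 20 DREs. Increased reporter signal after 24 h treatment at 37C was taken as AhR activation.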

Sequence of Aryl hydrocarbon receptor (Homo sapiens) (P35869 whole entry, looked up): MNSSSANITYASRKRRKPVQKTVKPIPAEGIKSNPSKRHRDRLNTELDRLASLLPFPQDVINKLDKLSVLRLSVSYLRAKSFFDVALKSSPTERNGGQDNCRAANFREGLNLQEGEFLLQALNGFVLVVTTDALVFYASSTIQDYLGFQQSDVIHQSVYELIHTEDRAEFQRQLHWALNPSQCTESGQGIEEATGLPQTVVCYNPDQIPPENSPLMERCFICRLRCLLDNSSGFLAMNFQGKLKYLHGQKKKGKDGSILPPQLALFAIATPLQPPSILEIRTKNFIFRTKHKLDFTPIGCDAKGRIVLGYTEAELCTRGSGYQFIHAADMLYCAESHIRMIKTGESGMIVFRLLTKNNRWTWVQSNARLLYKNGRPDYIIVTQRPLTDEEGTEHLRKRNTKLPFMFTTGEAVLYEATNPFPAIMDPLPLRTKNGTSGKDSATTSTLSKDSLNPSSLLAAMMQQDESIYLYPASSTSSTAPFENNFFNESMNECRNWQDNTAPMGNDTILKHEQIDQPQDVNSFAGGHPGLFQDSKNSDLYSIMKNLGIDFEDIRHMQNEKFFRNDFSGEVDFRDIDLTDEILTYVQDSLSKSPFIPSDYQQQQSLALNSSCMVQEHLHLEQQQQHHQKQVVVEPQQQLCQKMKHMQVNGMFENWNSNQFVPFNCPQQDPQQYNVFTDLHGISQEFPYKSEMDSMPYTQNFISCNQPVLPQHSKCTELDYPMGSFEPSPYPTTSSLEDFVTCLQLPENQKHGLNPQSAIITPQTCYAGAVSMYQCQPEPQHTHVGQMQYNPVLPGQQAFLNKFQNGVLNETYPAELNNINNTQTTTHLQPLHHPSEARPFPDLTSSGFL

SMILES	Potency	activation
Cn1c(N)c(N=O)c(=O)n(C)c1=O	25.1 µM (active)	–
N[C@H](C(=O)O)c1ccc(O)cc1	inactive	–
Nc1ccccc1S(=O)(=O)O	inactive	–
COc1c(N2C[C@@H]3CCCN[C@@H]3C2)c(F)cc2c(=O)c(C(=O)O)cn(C3CC3)c12	inactive	–
CC(=O)OCC(CCn1cnc2cnc(N)nc21)COC(C)=O	inactive	–
CCn1nc(C(=O)O)c(=O)c2cc3c(cc21)OCO3	inactive	–
CCC(C)S (configuration not stated)	–	2.05% [at 3.79 µM] (inactive)
CCCCCCOC(=O)CCCCC(=O)OCCCCCC	inactive	–
CC/C=C\CCOC(C)=O	inactive	–
C[C@H]1C[C@@H](O)CC(C)(C)C1	inactive	–
O=C1OC(=O)C2CCCCC12 (configuration not stated)	inactive	–
O=C1CC2CC1C1CCCC21 (configuration not stated)	inactive	–
CCCN(CCC)CCc1cccc2c1CC(=O)N2	inactive	–
C=C(C)CS(=O)(=O)O	inactive	–
Nc1cc(=O)[nH]c(N)n1	inactive	–
NCCCNCCSP(=O)(O)O	inactive	–
CC(=O)OCC(=O)[C@@]1(O)CCC2C3CCC4=CC(=O)CC[C@]4(C)C3[C@@H](O)C[C@@]21C (some centres not stated)	inactive	–

SMILES	Potency	activation
NS(=O)(=O)c1ccc(C(=O)O)cc1	inactive	–
CCOc1ccc(C(=O)OCCN(CC)CC)cc1	inactive	–
O=c1cc(CO)occ1O	inactive	–
O=c1[nH]c(=O)n([C@H]2C[C@H](O)[C@@H](CO)O2)cc1I	inactive	–
CC(C[N+](C)(C)C)OC(N)=O (configuration not stated)	inactive	–
CO[Si](CCCOCC1CO1)(OC)OC (configuration not stated)	inactive	–
CN1C(=O)N(C)C(O)C1O (configuration not stated)	inactive	–
CC1=CC(C)C(C=O)CC1 (configuration not stated)	inactive	–
OCCOc1ccc(OCCO)cc1	inactive	–
O=C(O)c1ccccc1OP(=O)(O)O	inactive	–
CC(C)NC(=O)NC(C)C	inactive	–
CCN(CC)CCNC(=O)c1cc(S(C)(=O)=O)ccc1OC	inactive	–
Cn1cc(S(C)=O)c(=O)c2ccc(F)cc21 (configuration not stated)	inactive	–
CC(C)c1cc2c(cc1S(=O)(=O)O)[C@@]1(C)CCC[C@@](C)(C(=O)O)[C@@H]1CC2	inactive	–
O=c1n(CCO)c(=O)n(CCO)c(=O)n1CCO	inactive	–
CCC(C)C1CCCCC1=O (configuration not stated)	inactive	–
COC(C)(C)CCCC(C)CC=O (configuration not stated)	inactive	–

System: not listed separately
Test: qHTS assay to identify small molecule that activate the aryl hydrocarbon receptor (AhR) signaling pathway - cell viability counter screen (AID 743086);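 also: HepG2 liver cells carrying the AhR DRE luciferase reporter; nearly all actives have a fitted effect of over 45% in size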
Settings: HepG2-AhR-luc viability, CellTiter-Fluor, 24 h; series mostly up to 70.3 µM
In short: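 HepG2-AhR-luc (HG2L7.5c1) cells, 4000/well, were preincubated 5 h at 37C, exposed to compound in qHTS format for 24 hr at 37C, then given CellTiter-Fluor for 30 min; viability was read as fluorescence in the reporter wells.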

SMILES	Potency	viability change, negative = cytotoxic
Cn1c(N)c(N=O)c(=O)n(C)c1=O	inactive	–
N[C@H](C(=O)O)c1ccc(O)cc1	inactive	–
Nc1ccccc1S(=O)(=O)O	inactive	–
COc1c(N2C[C@@H]3CCCN[C@@H]3C2)c(F)cc2c(=O)c(C(=O)O)cn(C3CC3)c12	inactive	–
CC(=O)OCC(CCn1cnc2cnc(N)nc21)COC(C)=O	inactive	–
CCn1nc(C(=O)O)c(=O)c2cc3c(cc21)OCO3	inactive	–
CCC(C)S (configuration not stated)	–	-4.09% [at 3.79 µM] (inactive)
CCCCCCOC(=O)CCCCC(=O)OCCCCCC	inactive	–
CC/C=C\CCOC(C)=O	inactive	–
C[C@H]1C[C@@H](O)CC(C)(C)C1	inactive	–
O=C1OC(=O)C2CCCCC12 (configuration not stated)	inactive	–
O=C1CC2CC1C1CCCC21 (configuration not stated)	inactive	–
CCCN(CCC)CCc1cccc2c1CC(=O)N2	inactive	–
C=C(C)CS(=O)(=O)O	inactive	–
Nc1cc(=O)[nH]c(N)n1	inactive	–
NCCCNCCSP(=O)(O)O	inactive	–
CC(=O)OCC(=O)[C@@]1(O)CCC2C3CCC4=CC(=O)CC[C@]4(C)C3[C@@H](O)C[C@@]21C (some centres not stated)	inactive	–

SMILES	Potency	viability change, negative = cytotoxic
NS(=O)(=O)c1ccc(C(=O)O)cc1	inactive	–
CCOc1ccc(C(=O)OCCN(CC)CC)cc1	inactive	–
O=c1cc(CO)occ1O	inactive	–
O=c1[nH]c(=O)n([C@H]2C[C@H](O)[C@@H](CO)O2)cc1I	inactive	–
CC(C[N+](C)(C)C)OC(N)=O (configuration not stated)	inactive	–
CO[Si](CCCOCC1CO1)(OC)OC (configuration not stated)	inactive	–
CN1C(=O)N(C)C(O)C1O (configuration not stated)	inactive	–
CC1=CC(C)C(C=O)CC1 (configuration not stated)	inactive	–
OCCOc1ccc(OCCO)cc1	inactive	–
O=C(O)c1ccccc1OP(=O)(O)O	inactive	–
CC(C)NC(=O)NC(C)C	inactive	–
CCN(CC)CCNC(=O)c1cc(S(C)(=O)=O)ccc1OC	inactive	–
Cn1cc(S(C)=O)c(=O)c2ccc(F)cc21 (configuration not stated)	inactive	–
CC(C)c1cc2c(cc1S(=O)(=O)O)[C@@]1(C)CCC[C@@](C)(C(=O)O)[C@@H]1CC2	inactive	–
O=c1n(CCO)c(=O)n(CCO)c(=O)n1CCO	inactive	–
CCC(C)C1CCCCC1=O (configuration not stated)	inactive	–
COC(C)(C)CCCC(C)CC=O (configuration not stated)	inactive	–

From PubChem BioAssay (Tox21)
